# Measured values taken from PubChem BioAssay AID1159580 (chemical genetic matrix, 2015).
# The whole screen tested about 5,500 compounds, of which about 2,000 (36%) were called active. Roughly 18% stayed inconclusive and do not appear here. This is one part of the list. A number with no mark means an inactive call. No stated cut-off is given here; in the data, active means normalized growth mostly below about 0.91 (no sharp cut-off); inconclusive means no clear call, values can overlap the other calls; inactive means mostly above about 0.92.
# Assay: chemical genetic growth profiling, strain panel (AID 1159580);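 further: tested at 20 µM; growth read once vehicle control cultures reached saturation at 30 °C; 1 = growth at the plate median or of vehicle wells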
# Conditions: growth OD
structure (smiles),measurement,setting,value
CCCCCCCCCCCCC[N+](C)(C)Cc1ccccc1,normalized growth,"S. cerevisiae deletion strains, locus YJR075W, strain HOC1, stronger effect = lower value",0.0621 (active)
same,normalized growth,"S. cerevisiae deletion strains, locus YKL009W, strain mrt4, stronger effect = lower value",0.102 (active)
same,normalized growth,"S. cerevisiae deletion strains, locus YKL068W, stronger effect = lower value",0.0707 (active)
same,normalized growth,"S. cerevisiae deletion strains, locus YKL085W, strain MDH1 (second series), stronger effect = lower value",0.0622 (active)
same,normalized growth,"S. cerevisiae deletion strains, locus YKL085W, strain MDH1, stronger effect = lower value",0.0622 (active)
same,normalized growth,"S. cerevisiae deletion strains, locus YKL160W, strain elf1, stronger effect = lower value",0.0609 (active)
same,normalized growth,"S. cerevisiae deletion strains, locus YKL190W, strain CNB1, stronger effect = lower value",0.0462 (active)
same,normalized growth,"S. cerevisiae deletion strains, locus YKR001C, strain vps1, stronger effect = lower value",0.0665 (active)
same,normalized growth,"S. cerevisiae deletion strains, locus YKR026C, strain gcn3, stronger effect = lower value",0.0645 (active)
same,normalized growth,"S. cerevisiae deletion strains, locus YKR091W, strain srl3, stronger effect = lower value",0.0591 (active)
same,normalized growth,"S. cerevisiae deletion strains, locus YLL001W, strain dnm1, stronger effect = lower value",0.0643 (active)
same,normalized growth,"S. cerevisiae deletion strains, locus YLL026W, stronger effect = lower value",0.0581 (active)
same,normalized growth,"S. cerevisiae deletion strains, locus YLL041C, strain sdh2, stronger effect = lower value",0.0534 (active)
same,normalized growth,"S. cerevisiae deletion strains, locus YLR027C, strain aat2, stronger effect = lower value",0.0632 (active)
same,normalized growth,"S. cerevisiae deletion strains, locus YLR039C, strain RIC1, stronger effect = lower value",0.0768 (active)
same,normalized growth,"S. cerevisiae deletion strains, locus YLR058C, strain SHM2, stronger effect = lower value",0.0468 (active)
same,normalized growth,"S. cerevisiae deletion strains, locus YLR102C, strain apc9, stronger effect = lower value",0.0591 (active)
same,normalized growth,"S. cerevisiae deletion strains, locus YLR113W, strain HOG1, stronger effect = lower value",0.115 (active)
same,normalized growth,"S. cerevisiae deletion strains, locus YLR221C, strain rsa3, stronger effect = lower value",0.0601 (active)
same,normalized growth,"S. cerevisiae deletion strains, locus YLR258W, strain gsy2, stronger effect = lower value",0.0594 (active)
same,normalized growth,"S. cerevisiae deletion strains, locus YLR262C, strain YPT6 (second series), stronger effect = lower value",0.0813 (active)
same,normalized growth,"S. cerevisiae deletion strains, locus YLR262C, strain YPT6, stronger effect = lower value",0.0988 (active)
same,normalized growth,"S. cerevisiae deletion strains, locus YLR268W, strain sec22, stronger effect = lower value",0.0715 (active)
same,normalized growth,"S. cerevisiae deletion strains, locus YLR320W, strain mms22, stronger effect = lower value",0.0747 (active)
same,normalized growth,"S. cerevisiae deletion strains, locus YLR330W, strain CHS5, stronger effect = lower value",0.0507 (active)
same,normalized growth,"S. cerevisiae deletion strains, locus YLR342W, strain FKS1 (second series), stronger effect = lower value",0.0621 (active)
same,normalized growth,"S. cerevisiae deletion strains, locus YLR342W, strain FKS1, stronger effect = lower value",0.0644 (active)
same,normalized growth,"S. cerevisiae deletion strains, locus YLR357W, strain rsc2, stronger effect = lower value",0.114 (active)
same,normalized growth,"S. cerevisiae deletion strains, locus YLR370C, strain arc18, stronger effect = lower value",0.0615 (active)
same,normalized growth,"S. cerevisiae deletion strains, locus YLR371W, strain rom2, stronger effect = lower value",0.0625 (active)
same,normalized growth,"S. cerevisiae deletion strains, locus YLR384C, strain iki3, stronger effect = lower value",0.0574 (active)
same,normalized growth,"S. cerevisiae deletion strains, locus YLR418C, strain cdc73, stronger effect = lower value",0.0973 (active)
same,normalized growth,"S. cerevisiae deletion strains, locus YML016C, strain PPZ1, stronger effect = lower value",0.0455 (active)
same,normalized growth,"S. cerevisiae deletion strains, locus YML032C, strain rad52, stronger effect = lower value",0.0731 (active)
same,normalized growth,"S. cerevisiae deletion strains, locus YML120C, strain ndi1, stronger effect = lower value",0.0563 (active)
same,normalized growth,"S. cerevisiae deletion strains, locus YML124C, strain tub3, stronger effect = lower value",0.0618 (active)
same,normalized growth,"S. cerevisiae deletion strains, locus YMR058W, strain fet3, stronger effect = lower value",0.064 (active)
same,normalized growth,"S. cerevisiae deletion strains, locus YMR078C, strain ctf18, stronger effect = lower value",0.0768 (active)
same,normalized growth,"S. cerevisiae deletion strains, locus YMR125W, strain sto1, stronger effect = lower value",0.0739 (active)
same,normalized growth,"S. cerevisiae deletion strains, locus YMR129W, stronger effect = lower value",0.0593 (active)
same,normalized growth,"S. cerevisiae deletion strains, locus YMR205C, strain PFK2, stronger effect = lower value",0.0873 (active)
same,normalized growth,"S. cerevisiae deletion strains, locus YMR223W, strain ubp8, stronger effect = lower value",0.0651 (active)
same,normalized growth,"S. cerevisiae deletion strains, locus YMR231W, strain pep5, stronger effect = lower value",0.0683 (active)
same,normalized growth,"S. cerevisiae deletion strains, locus YMR307W, strain GAS1, stronger effect = lower value",0.11 (active)
same,normalized growth,"S. cerevisiae deletion strains, locus YNL067W, strain RPL9B, stronger effect = lower value",0.0494 (active)
same,normalized growth,"S. cerevisiae deletion strains, locus YNL071W, strain lat1, stronger effect = lower value",0.0572 (active)
same,normalized growth,"S. cerevisiae deletion strains, locus YNL128W, strain TEP1, stronger effect = lower value",0.0628 (active)
same,normalized growth,"S. cerevisiae deletion strains, locus YNL153C, strain GIM3, stronger effect = lower value",0.0486 (active)
same,normalized growth,"S. cerevisiae deletion strains, locus YNL183C, strain NPR1, stronger effect = lower value",-0.00105 (active)
same,normalized growth,"S. cerevisiae deletion strains, locus YNL209W, strain ssb2, stronger effect = lower value",0.0596 (active)
same,normalized growth,"S. cerevisiae deletion strains, locus YNL233W, strain BNI4, stronger effect = lower value",0.0559 (active)
same,normalized growth,"S. cerevisiae deletion strains, locus YNL248C, strain rpa49, stronger effect = lower value",0.0866 (active)
same,normalized growth,"S. cerevisiae deletion strains, locus YNL250W, strain rad50, stronger effect = lower value",0.107 (active)
same,normalized growth,"S. cerevisiae deletion strains, locus YNL271C, strain bni1, stronger effect = lower value",0.0664 (active)
same,normalized growth,"S. cerevisiae deletion strains, locus YNL298W, strain CLA4, stronger effect = lower value",0.0607 (active)
same,normalized growth,"S. cerevisiae deletion strains, locus YNL307C, strain MCK1, stronger effect = lower value",0.0673 (active)
same,normalized growth,"S. cerevisiae deletion strains, locus YNL322C, strain KRE1 (second series), stronger effect = lower value",0.0716 (active)
same,normalized growth,"S. cerevisiae deletion strains, locus YNR049C, strain mso1, stronger effect = lower value",0.0569 (active)
same,normalized growth,"S. cerevisiae deletion strains, locus YNR052C, strain pop2, stronger effect = lower value",0.0607 (active)
same,normalized growth,"S. cerevisiae deletion strains, locus YOL006C, strain TOP1, stronger effect = lower value",0.101 (active)
same,normalized growth,"S. cerevisiae deletion strains, locus YOL012C, strain htz1",0.22
same,normalized growth,"S. cerevisiae deletion strains, locus YOL147C, strain pex11, stronger effect = lower value",0.0664 (active)
same,normalized growth,"S. cerevisiae deletion strains, locus YOR001W, strain rrp6, stronger effect = lower value",0.0665 (active)
same,normalized growth,"S. cerevisiae deletion strains, locus YOR061W, strain CKA2, stronger effect = lower value",0.0452 (active)
same,normalized growth,"S. cerevisiae deletion strains, locus YOR069W, strain VPS5, stronger effect = lower value",0.0467 (active)
same,normalized growth,"S. cerevisiae deletion strains, locus YOR070C, strain gyp1, stronger effect = lower value",0.0668 (active)
same,normalized growth,"S. cerevisiae deletion strains, locus YOR080W, strain dia2, stronger effect = lower value",0.0657 (active)
same,normalized growth,"S. cerevisiae deletion strains, locus YOR083W, strain WHI5, stronger effect = lower value",0.0673 (active)
same,normalized growth,"S. cerevisiae deletion strains, locus YOR106W, strain vam3, stronger effect = lower value",0.0651 (active)
same,normalized growth,"S. cerevisiae deletion strains, locus YOR136W, strain idh2, stronger effect = lower value",0.0728 (active)
same,normalized growth,"S. cerevisiae deletion strains, locus YOR144C, strain elg1, stronger effect = lower value",0.0629 (active)
same,normalized growth,"S. cerevisiae deletion strains, locus YOR184W, strain ser1, stronger effect = lower value",0.0779 (active)
same,normalized growth,"S. cerevisiae deletion strains, locus YOR231W, strain MKK1, stronger effect = lower value",0.103 (active)
same,normalized growth,"S. cerevisiae deletion strains, locus YOR265W, strain rbl2, stronger effect = lower value",0.0552 (active)
same,normalized growth,"S. cerevisiae deletion strains, locus YOR270C, strain vph1, stronger effect = lower value",0.0971 (active)
same,normalized growth,"S. cerevisiae deletion strains, locus YOR290C, strain snf2, stronger effect = lower value",0.0603 (active)
same,normalized growth,"S. cerevisiae deletion strains, locus YOR316C, strain cot1, stronger effect = lower value",0.0576 (active)
same,normalized growth,"S. cerevisiae deletion strains, locus YPL051W, strain arl3, stronger effect = lower value",0.0609 (active)
same,normalized growth,"S. cerevisiae deletion strains, locus YPL055C, strain LGE1, stronger effect = lower value",0.0695 (active)
same,normalized growth,"S. cerevisiae deletion strains, locus YPL078C, strain atp4, stronger effect = lower value",0.0642 (active)
same,normalized growth,"S. cerevisiae deletion strains, locus YPL106C, strain sse1, stronger effect = lower value",0.0953 (active)
same,normalized growth,"S. cerevisiae deletion strains, locus YPL240C, strain hsp82, stronger effect = lower value",0.0558 (active)
same,normalized growth,"S. cerevisiae deletion strains, locus YPL256C, strain CLN2, stronger effect = lower value",0.111 (active)
same,normalized growth,"S. cerevisiae deletion strains, locus YPR119W, strain clb2, stronger effect = lower value",0.0637 (active)
same,normalized growth,"S. cerevisiae deletion strains, locus YPR141C, strain kar3, stronger effect = lower value",0.0734 (active)
same,normalized growth,"S. cerevisiae deletion strains, locus YPR163C, strain tif3, stronger effect = lower value",0.0705 (active)
same,normalized growth,"S. cerevisiae deletion strains, locus YPR167C, strain met16, stronger effect = lower value",0.063 (active)
same,normalized growth,"S. cerevisiae deletion strains, strain wtn01, stronger effect = lower value",0.067 (active)
same,normalized growth,"S. cerevisiae strains, strain wild type, stronger effect = lower value",0.0467 (active)
